# Data taken from publication PMC7862700, “An all-to-all approach to the identification of sequence-specific readers for epigenetic DNA modifications on cytosine”.
# How the values were obtained:
# Assay in all cases: DAPPL (digital affinity profiling via proximity ligation, sequencing); 10 mM Tris-HCl pH 7.5, 50 mM NaCl, 1 mM DTT, 4% glycerol, room temperature, 30 min; GST-TFs on glutathione beads, 16-mer random dsDNA library, 0.1% formaldehyde crosslink after washing; high values mean tight binding
# FEV = target: T1, FEV (Homo sapiens, UniProt Q99581 1-238); conditions: protein: recombinant; tags: N-terminal GST; dsDNA, one strand shown
# T1 sequence: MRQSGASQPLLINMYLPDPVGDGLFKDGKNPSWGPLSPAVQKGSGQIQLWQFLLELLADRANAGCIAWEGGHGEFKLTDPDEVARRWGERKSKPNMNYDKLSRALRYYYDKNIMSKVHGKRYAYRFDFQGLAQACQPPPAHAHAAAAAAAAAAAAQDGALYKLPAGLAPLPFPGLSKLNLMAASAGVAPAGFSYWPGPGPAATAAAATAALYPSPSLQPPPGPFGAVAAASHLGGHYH
# Outline: (§1)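 Binding signal is defined as a hexamer's read frequency for one factor over its frequency for the tag-only sample. To obtain reads, GST-fused human transcription factors were expressed in yeast, captured on glutathione beads, barcoded with DNA and pooled with that sample. Pools met 200 nmole of a 16-mer random double-stranded DNA library in Tris/NaCl/DTT/glycerol buffer for 30 min at room temperature before washing, 0.1% formaldehyde crosslinking, proximity ligation (BsaI/T4 ligase, 1 h, 37 °C), PCR and Illumina NextSeq500 sequencing.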
# ETV5 = ETV5 (Homo sapiens, UniProt P41161 1-510); conditions: protein: recombinant; tags: N-terminal GST; dsDNA, one strand shown
# ETV5, sequence (P41161 whole entry): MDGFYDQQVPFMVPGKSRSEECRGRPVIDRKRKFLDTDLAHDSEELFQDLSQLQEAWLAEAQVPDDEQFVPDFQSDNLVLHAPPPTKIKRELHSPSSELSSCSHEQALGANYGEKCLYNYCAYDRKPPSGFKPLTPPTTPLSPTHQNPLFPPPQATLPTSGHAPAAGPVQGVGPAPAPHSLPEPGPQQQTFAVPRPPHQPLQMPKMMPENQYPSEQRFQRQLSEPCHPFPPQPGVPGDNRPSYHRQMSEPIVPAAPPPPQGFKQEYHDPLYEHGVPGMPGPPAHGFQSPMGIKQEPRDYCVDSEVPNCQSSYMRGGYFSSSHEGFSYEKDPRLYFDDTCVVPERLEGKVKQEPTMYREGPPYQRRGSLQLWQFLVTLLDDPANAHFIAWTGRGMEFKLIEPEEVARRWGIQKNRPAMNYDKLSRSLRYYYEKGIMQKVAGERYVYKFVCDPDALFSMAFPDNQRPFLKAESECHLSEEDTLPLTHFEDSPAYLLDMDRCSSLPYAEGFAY
# Outline: as §1
# HSF1 = HSF1 (Homo sapiens, UniProt Q00613 1-529); conditions: protein: recombinant; tags: N-terminal GST; chain copies: 3; dsDNA, one strand shown
# HSF1, sequence (Q00613 whole entry): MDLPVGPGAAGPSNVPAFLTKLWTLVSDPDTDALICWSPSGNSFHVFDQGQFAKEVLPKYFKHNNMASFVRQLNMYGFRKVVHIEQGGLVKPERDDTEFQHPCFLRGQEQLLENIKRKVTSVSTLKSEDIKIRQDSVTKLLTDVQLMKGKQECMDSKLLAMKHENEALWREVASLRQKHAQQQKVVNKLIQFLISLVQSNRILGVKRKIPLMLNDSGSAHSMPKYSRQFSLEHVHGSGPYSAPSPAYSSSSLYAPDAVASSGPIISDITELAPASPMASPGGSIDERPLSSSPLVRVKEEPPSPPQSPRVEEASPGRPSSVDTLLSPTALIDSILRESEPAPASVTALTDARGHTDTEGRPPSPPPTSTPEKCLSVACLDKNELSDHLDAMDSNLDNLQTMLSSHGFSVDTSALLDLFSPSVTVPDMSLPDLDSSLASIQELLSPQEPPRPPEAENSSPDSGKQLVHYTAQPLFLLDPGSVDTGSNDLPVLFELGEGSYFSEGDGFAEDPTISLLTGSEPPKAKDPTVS
# Outline: as §1
# SPIC = target: T2, SPIC (Homo sapiens, UniProt Q8N5J4 1-248); conditions: protein: recombinant; tags: N-terminal GST; dsDNA, one strand shown
# T2 sequence: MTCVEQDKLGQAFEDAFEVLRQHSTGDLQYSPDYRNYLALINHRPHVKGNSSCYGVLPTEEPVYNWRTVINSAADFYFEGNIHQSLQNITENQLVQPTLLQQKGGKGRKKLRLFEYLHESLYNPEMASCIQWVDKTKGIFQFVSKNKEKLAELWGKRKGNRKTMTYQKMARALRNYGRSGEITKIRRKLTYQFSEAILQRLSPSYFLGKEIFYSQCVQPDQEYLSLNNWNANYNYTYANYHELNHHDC
# Outline: as §1
# ELF4 = ELF4 (Homo sapiens, UniProt Q99607 1-663); conditions: protein: recombinant; tags: N-terminal GST; dsDNA, one strand shown
# ELF4, sequence (Q99607 whole entry): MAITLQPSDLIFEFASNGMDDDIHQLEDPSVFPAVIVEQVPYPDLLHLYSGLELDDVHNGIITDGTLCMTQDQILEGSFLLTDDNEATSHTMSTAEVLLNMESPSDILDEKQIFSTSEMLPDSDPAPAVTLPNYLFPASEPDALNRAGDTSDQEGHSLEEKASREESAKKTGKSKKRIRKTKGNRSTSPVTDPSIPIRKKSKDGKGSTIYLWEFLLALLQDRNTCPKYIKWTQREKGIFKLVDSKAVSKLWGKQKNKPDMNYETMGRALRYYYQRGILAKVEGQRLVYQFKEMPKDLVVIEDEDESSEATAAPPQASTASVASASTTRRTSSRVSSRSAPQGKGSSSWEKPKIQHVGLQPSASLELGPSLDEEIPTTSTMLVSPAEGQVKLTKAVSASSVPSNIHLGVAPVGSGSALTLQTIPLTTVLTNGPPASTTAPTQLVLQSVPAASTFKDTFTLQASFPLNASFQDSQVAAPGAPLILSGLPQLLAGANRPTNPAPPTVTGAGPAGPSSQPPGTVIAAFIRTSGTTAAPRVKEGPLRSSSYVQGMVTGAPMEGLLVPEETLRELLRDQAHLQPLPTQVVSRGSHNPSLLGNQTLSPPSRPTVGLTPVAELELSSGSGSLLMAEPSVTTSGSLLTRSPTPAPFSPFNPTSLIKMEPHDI
# Outline: as §1
# ELK4 = target: T3, ELK4 (Homo sapiens, UniProt P28324-2 1-405); conditions: protein: recombinant; tags: N-terminal GST; dsDNA, one strand shown
# T3 sequence: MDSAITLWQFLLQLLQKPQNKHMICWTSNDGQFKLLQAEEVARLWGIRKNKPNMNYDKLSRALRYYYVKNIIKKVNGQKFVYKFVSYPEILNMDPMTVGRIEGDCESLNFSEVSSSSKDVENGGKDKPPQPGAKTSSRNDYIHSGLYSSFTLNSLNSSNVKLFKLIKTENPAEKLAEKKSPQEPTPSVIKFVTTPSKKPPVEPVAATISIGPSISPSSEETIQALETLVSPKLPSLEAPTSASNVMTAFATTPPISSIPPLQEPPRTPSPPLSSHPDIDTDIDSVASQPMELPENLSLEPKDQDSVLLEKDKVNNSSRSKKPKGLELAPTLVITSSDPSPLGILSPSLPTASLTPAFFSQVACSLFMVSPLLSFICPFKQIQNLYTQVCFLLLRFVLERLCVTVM
# Outline: as §1
# ETV2 = target: T4, ETV2 (Homo sapiens, UniProt O00321 1-342); conditions: protein: recombinant; tags: N-terminal GST; dsDNA, one strand shown
# T4 sequence: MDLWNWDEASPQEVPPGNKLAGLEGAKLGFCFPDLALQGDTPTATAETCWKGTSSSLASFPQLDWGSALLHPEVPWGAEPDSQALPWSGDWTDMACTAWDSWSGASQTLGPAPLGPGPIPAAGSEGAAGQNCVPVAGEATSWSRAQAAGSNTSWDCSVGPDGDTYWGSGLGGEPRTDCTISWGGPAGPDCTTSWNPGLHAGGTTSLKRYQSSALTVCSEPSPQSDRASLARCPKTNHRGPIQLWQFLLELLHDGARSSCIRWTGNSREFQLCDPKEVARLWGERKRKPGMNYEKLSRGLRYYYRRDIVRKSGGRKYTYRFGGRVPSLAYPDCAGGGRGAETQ
# Outline: as §1
# ELF3 = target: T5, ELF3 (Homo sapiens, UniProt P78545 1-371); conditions: protein: recombinant; tags: N-terminal GST; dsDNA, one strand shown
# T5 sequence: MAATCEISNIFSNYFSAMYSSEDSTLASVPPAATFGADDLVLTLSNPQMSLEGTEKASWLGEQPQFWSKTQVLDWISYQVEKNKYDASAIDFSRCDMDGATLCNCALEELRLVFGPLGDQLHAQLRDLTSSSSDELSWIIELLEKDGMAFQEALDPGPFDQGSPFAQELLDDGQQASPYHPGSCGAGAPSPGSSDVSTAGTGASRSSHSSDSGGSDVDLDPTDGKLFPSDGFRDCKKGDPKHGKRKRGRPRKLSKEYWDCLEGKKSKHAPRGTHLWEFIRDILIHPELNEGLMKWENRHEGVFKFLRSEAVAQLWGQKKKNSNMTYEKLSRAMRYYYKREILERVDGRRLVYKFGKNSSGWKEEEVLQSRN
# Outline: as §1
# CRX = CRX (Homo sapiens, UniProt O43186 1-299); conditions: protein: recombinant; tags: N-terminal GST; dsDNA, one strand shown
# CRX, sequence (O43186 whole entry): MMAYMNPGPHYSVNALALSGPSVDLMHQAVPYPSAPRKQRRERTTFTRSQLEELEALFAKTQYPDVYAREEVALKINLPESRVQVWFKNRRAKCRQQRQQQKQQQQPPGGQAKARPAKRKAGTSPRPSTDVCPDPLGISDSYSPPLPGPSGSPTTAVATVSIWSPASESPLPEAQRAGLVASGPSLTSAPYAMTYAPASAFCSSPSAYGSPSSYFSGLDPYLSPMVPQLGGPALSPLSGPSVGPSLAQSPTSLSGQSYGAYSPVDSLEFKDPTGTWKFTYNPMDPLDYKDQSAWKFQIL
# Outline: as §1
# ETV1 = ETV1 (Homo sapiens, UniProt P50549 1-477); conditions: protein: recombinant; tags: N-terminal GST; dsDNA, one strand shown
# ETV1, sequence (P50549 whole entry): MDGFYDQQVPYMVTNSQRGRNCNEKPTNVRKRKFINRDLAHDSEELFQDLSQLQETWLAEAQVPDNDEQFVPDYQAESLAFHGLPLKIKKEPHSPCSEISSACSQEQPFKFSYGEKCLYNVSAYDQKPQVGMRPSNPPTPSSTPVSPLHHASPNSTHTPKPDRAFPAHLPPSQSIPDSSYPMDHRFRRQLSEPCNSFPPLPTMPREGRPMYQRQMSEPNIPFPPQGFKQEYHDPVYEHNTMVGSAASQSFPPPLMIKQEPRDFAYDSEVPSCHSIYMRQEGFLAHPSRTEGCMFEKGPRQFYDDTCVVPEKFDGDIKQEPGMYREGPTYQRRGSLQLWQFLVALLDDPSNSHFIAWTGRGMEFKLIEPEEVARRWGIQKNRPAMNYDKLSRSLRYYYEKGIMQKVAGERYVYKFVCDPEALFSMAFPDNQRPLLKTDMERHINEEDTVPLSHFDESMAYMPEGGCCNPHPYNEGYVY
# Outline: as §1
# ERF = target: T6, ERF (Homo sapiens, UniProt P50548 1-548); conditions: protein: recombinant; tags: N-terminal GST; dsDNA, one strand shown
# T6 sequence: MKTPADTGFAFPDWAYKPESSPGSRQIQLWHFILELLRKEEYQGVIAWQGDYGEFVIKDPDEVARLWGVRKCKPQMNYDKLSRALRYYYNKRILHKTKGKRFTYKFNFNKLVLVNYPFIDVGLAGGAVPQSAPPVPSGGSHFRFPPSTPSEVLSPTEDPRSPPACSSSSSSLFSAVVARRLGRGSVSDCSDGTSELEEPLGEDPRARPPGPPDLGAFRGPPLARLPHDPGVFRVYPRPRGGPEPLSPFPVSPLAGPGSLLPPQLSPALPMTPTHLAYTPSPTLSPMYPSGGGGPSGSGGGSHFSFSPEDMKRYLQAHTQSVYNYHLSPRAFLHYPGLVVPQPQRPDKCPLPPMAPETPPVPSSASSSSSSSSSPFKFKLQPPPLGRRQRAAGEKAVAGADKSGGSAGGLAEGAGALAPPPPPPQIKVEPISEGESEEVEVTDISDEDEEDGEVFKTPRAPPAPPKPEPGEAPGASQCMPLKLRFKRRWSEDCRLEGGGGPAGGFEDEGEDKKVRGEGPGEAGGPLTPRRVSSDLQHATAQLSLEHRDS
# Outline: as §1
# ETV3L = target: T7, ETV3L (Homo sapiens, UniProt Q6ZN32 1-361); conditions: protein: recombinant; tags: N-terminal GST; dsDNA, one strand shown
# T7 sequence: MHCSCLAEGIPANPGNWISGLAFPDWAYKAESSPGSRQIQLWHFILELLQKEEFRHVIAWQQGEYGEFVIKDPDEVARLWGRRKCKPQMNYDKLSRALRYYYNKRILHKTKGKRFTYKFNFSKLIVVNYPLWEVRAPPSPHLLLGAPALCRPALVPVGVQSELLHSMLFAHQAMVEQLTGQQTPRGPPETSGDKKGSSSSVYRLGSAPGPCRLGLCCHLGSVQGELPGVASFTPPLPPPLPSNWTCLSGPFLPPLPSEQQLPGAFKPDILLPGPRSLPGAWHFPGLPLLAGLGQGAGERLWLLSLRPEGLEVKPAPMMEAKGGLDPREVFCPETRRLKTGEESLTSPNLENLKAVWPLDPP
# Outline: as §1
# ETS2 = target: T8, ETS2 (Homo sapiens, UniProt P15036 1-469); conditions: protein: recombinant; tags: N-terminal GST; dsDNA, one strand shown
# T8 sequence: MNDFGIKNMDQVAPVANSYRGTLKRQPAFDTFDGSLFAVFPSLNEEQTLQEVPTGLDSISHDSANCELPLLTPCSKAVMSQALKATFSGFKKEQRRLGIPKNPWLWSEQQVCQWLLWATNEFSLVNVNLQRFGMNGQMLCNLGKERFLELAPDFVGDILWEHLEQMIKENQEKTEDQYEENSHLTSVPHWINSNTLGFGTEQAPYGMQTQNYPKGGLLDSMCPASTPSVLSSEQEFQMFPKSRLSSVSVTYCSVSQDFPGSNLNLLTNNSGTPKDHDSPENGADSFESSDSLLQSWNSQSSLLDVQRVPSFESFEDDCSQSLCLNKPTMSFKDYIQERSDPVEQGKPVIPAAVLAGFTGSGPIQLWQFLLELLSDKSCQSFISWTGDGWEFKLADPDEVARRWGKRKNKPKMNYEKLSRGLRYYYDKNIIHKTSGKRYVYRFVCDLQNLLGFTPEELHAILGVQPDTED
# Outline: as §1
# SPDEF = target: T9, SPDEF (Homo sapiens, UniProt O95238 1-335); conditions: protein: recombinant; tags: N-terminal GST; dsDNA, one strand shown
# T9 sequence: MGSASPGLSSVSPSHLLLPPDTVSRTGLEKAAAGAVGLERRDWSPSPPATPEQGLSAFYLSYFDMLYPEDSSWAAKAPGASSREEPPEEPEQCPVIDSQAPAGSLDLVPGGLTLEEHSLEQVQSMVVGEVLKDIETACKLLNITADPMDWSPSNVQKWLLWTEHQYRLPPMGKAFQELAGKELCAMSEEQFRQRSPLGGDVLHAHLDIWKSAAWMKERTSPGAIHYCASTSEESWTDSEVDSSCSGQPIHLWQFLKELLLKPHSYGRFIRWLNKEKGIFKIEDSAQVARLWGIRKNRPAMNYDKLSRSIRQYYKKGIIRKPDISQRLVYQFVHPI
# Outline: as §1
# ETV7 = target: T10, ETV7 (Homo sapiens, UniProt Q9Y603 1-341); conditions: protein: recombinant; tags: N-terminal GST; dsDNA, one strand shown
# T10 sequence: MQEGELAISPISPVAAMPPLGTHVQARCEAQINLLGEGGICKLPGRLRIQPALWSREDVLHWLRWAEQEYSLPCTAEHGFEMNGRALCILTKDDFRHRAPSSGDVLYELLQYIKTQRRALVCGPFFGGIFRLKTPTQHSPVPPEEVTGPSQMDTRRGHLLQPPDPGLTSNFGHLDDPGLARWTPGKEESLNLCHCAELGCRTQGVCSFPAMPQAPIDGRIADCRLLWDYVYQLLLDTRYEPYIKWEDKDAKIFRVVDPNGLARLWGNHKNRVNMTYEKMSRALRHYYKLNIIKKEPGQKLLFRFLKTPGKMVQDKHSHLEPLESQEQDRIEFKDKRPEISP
# Outline: as §1
# ELF5 = target: T11, ELF5 (Homo sapiens, UniProt Q9UKW6-2 1-255); conditions: protein: recombinant; tags: N-terminal GST; dsDNA, one strand shown
# T11 sequence: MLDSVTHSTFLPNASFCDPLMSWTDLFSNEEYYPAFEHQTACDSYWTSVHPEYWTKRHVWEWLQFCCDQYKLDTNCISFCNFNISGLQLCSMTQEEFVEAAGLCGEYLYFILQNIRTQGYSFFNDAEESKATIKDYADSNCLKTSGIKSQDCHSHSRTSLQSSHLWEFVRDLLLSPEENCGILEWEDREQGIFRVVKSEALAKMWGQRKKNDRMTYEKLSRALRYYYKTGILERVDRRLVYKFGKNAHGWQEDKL
# Outline: as §1
# ETV3 = target: T12, ETV3 (Homo sapiens, UniProt P41162-2 1-143); conditions: protein: recombinant; tags: N-terminal GST; dsDNA, one strand shown
# T12 sequence: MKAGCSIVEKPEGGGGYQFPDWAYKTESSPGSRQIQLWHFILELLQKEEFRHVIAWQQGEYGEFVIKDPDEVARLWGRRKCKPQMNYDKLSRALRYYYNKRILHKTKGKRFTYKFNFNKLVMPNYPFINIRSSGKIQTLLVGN
# Outline: as §1
# ETV6 = ETV6 (Homo sapiens, UniProt P41212 1-452); conditions: protein: recombinant; tags: N-terminal GST; dsDNA, one strand shown
# ETV6, sequence (P41212 whole entry): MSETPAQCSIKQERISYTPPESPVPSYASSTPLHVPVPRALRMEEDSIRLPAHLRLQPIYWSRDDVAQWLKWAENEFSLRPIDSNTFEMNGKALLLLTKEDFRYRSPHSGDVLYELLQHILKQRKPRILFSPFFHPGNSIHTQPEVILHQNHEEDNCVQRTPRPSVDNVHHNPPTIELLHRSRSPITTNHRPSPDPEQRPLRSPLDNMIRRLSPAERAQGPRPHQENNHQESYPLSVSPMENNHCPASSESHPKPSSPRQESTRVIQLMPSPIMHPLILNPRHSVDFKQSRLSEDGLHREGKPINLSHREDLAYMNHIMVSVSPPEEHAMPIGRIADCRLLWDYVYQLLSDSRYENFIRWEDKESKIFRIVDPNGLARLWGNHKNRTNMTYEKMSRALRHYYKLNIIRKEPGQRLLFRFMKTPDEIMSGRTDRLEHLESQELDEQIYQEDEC
# Outline: as §1
sequence,measurement,setting,value
ATGTAT,binding signal,FEV,"1.31 fold enrichment (6-mer frequency, TF over GST control)"
same,binding signal,ETV5,"1.33 fold enrichment (6-mer frequency, TF over GST control)"
same,binding signal,HSF1,"1.18 fold enrichment (6-mer frequency, TF over GST control)"
same,binding signal,SPIC,"1.25 fold enrichment (6-mer frequency, TF over GST control)"
same,binding signal,ELF4,"1.43 fold enrichment (6-mer frequency, TF over GST control)"
same,binding signal,ELK4,"1.57 fold enrichment (6-mer frequency, TF over GST control)"
same,binding signal,ETV2,"1.3 fold enrichment (6-mer frequency, TF over GST control)"
same,binding signal,ELF3,"1.35 fold enrichment (6-mer frequency, TF over GST control)"
same,binding signal,CRX,"1.24 fold enrichment (6-mer frequency, TF over GST control)"
same,binding signal,ETV1,"1.42 fold enrichment (6-mer frequency, TF over GST control)"
same,binding signal,ERF,"1.47 fold enrichment (6-mer frequency, TF over GST control)"
same,binding signal,ETV3L,"1.48 fold enrichment (6-mer frequency, TF over GST control)"
same,binding signal,ETS2,"1.34 fold enrichment (6-mer frequency, TF over GST control)"
same,binding signal,SPDEF,"1.65 fold enrichment (6-mer frequency, TF over GST control)"
same,binding signal,ETV7,"1.47 fold enrichment (6-mer frequency, TF over GST control)"
same,binding signal,ELF5,"1.31 fold enrichment (6-mer frequency, TF over GST control)"
same,binding signal,ETV3,"1.42 fold enrichment (6-mer frequency, TF over GST control)"
same,binding signal,ETV6,"1.32 fold enrichment (6-mer frequency, TF over GST control)"
